Compounds with a hit are over-represented: about 2.8% of the library has one in this group of screens.
MITF act: MITF TRPM1 promoter activation in melanoma cells | 0.75% of 300,000 active | SK-MEL-5 TRPM1-promoter luciferase, 24 h; % of positive control, neutral wells = 0 | activation, % at 12.5 µM;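 active = mean activation of at least 80% with every replicate also reaching 80%; inconclusive = mean reaches 80% but some replicate falls short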;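 also: 0% = neutral control wells and 100% = parthenolide positive control wells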
Wnt bcat act: activators of Wnt/beta-catenin signaling | Wnt/beta-catenin reporter cell assay, activator, plate reader | activation, % at 9.35 µM | 1.2% of 300,000 active; in the data active = activation above about 30%, passing the limit was not always enough; inconclusive = no clear call, values can overlap the other calls;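 also: 0% = neutral control wells and 100% = positive control wells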
FXN GAA850 act: activators of GAA850 frataxin (FXN) promoter | HEK293 lucGAA850 FXN promoter luciferase reporter, 24 h; percent of 10 µM SAHA response | 0.56% of 360,000 active | activation, % at 6 µM;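 active = activation above the average of all compounds screened plus 3 SD, cutoff fixed separately per campaign, cut at about 7.5% in these data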;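 also: 0% = DMSO wells and 100% = 10 µM SAHA wells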
esBAF inh: inhibitors of esBAF chromatin remodeling in mouse ES cells; 2% of 350,000 active; Bmi1-luciferase knock-in reporter, 24 h; 100% = twice the neutral-well signal; reporter increase, % at 12.5 µM; in the data active = activation above about 40%; inconclusive = no clear call, values can overlap the other calls;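 also: 0% = median of the plate's neutral control wells and 100% = double that signal; a rise in the Bmi1 reporter signal indicates esBAF inhibition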
The depositor's hits bear a star; ? = inconclusive; . = no result shown.

SMILES | MITF act | Wnt bcat act | FXN GAA850 act | esBAF inh
Cc1ccc(OCC(=O)N2CCc3ccccc32)cc1 | 59 | 26 | 6 | 41
CO[C@@H]1CN(C)C(=O)c2cc(NC(=O)C3CCC3)ccc2OC[C@@H](C)N(Cc2ccccn2)C[C@@H]1C | . | . | . | -1
CC(=O)Nc1nc(C2COc3ccccc3O2)cs1 (stereo unspecified) | 50 | . | 5 | 4
O=C(COc1cccc2cccnc12)Nc1nccs1 | . | 53* | 0 | 29
CN(C)CC(=O)N[C@H]1CC[C@@H](CCNC(=O)C2CCCCC2)O[C@H]1CO | . | . | . | -1
CC(C)CC#Cc1cnc2c(c1)C(=O)N([C@H](C)CO)C[C@@H](C)[C@@H](CN(C)C(=O)Cc1ccncc1)O2 | . | . | . | 3
CC1CCC(NC(=O)CCNC(=O)c2ccc(Br)cc2)CC1 (stereo unspecified) | 82* | -5 | 4 | ?
CN(C)c1ccc(NC(=O)Nc2cccc(Cl)c2)cc1 | 31 | . | 3 | 54*
Cc1ccc(C2=CC(=O)CC(C)(C)C2=O)cc1 | . | 0 | . | .
CSc1nnc(NC(=O)c2cc3ccccc3oc2=O)s1 | . | -1 | -1 | 54*
C=CCn1c(=O)c(C(=O)Nc2ccc(C)cc2)c(O)c2ccccc21 | . | 6 | 2 | 67*
Cc1cc(O)c(C(=O)/C=C/c2ccc(C(C)C)cc2)c(=O)o1 | 9 | 39* | 6 | 24
Clc1ccccc1CSc1cnnc2ccccc12 | 48 | -5 | 4 | 45*
CCOC(=O)c1ccc(NS(=O)(=O)CC)cc1 | 0 | . | -1 | .
Cc1noc(C)c1NC(=O)Nc1ccc2c(c1)CC(=O)N([C@@H](C)CO)C[C@H](C)[C@@H](CN(C)C(=O)NC(C)C)O2 | . | . | . | -6
O=C(Cc1ccc([N+](=O)[O-])cc1)Nc1cccnc1 | 7 | 7 | 2 | .
CCC(=O)n1nc(-c2ccc(OC)cc2)nc1SC | 30 | . | 3 | 43*
O=c1cc(OCc2ccccc2)cc[nH]1 | 1 | 0 | 0 | 1
C[C@H](CO)N1C[C@H](C)[C@@H](CN(C)C(=O)Nc2cccc(C(F)(F)F)c2)OCc2cnnn2CCCC1=O | . | . | . | -2
O=C(Nc1ccc(Cl)cc1)c1csc([C@@H]2O[C@H](CO)[C@@H](O)[C@H]2O)n1 | . | 2 | 2 | 45*
CCCCOc1ccc(-c2cnc3ccccc3n2)cc1 | 15 | . | 6 | .
COc1ccc(-n2c(O)c(C=Nc3ccccc3)c3ccccc3c2=O)cc1 | 13 | -7 | 1 | 3
Cc1cc(NC(=O)c2cccc(Cl)c2)n[nH]1 | 66 | 29 | 3 | 47*
C[C@H](CO)N1C[C@H](C)[C@@H](CN(C)C(=O)Nc2ccccc2)Oc2ccc(NC(=O)Nc3ccc(C(F)(F)F)cc3)cc2CC1=O | . | . | . | 3
C[C@H]1CN([C@@H](C)CO)C(=O)c2cccc(NC(=O)Nc3ccc(F)cc3)c2O[C@@H]1CN(C)Cc1ccc(Cl)c(Cl)c1 | . | . | . | 2
SMILES | MITF act | Wnt bcat act | FXN GAA850 act | esBAF inh
COc1cc(/C=N/OCC(=O)NC2CCCCC2)ccc1OCc1ccccc1 | 12 | 18 | 3 | .
CO[C@@H]1CN(C)C(=O)c2ccc(NC(=O)c3ccccc3F)cc2OC[C@H](C)N(C(C)=O)C[C@@H]1C | . | . | . | 1
CO[C@H]1CN(C)C(=O)c2ccc(NS(C)(=O)=O)cc2OC[C@H](C)N(C(=O)C2CCOCC2)C[C@H]1C | . | . | . | -2
COc1cc(C)ccc1OCc1cc(C(=O)NCCN2CCCC(O)C2)no1 (stereo unspecified) | 24 | -4 | 0 | -1
Cc1cc(OCc2ccc(C(=O)NN=C3CCCC3)cc2)ccc1Cl | 27 | 46* | 2 | .
CCOc1ccc(Nc2ncnc3c2cnn3Cc2ccccc2)cc1 | -12 | -4 | 0 | 1
COc1ccc(C(=O)OCCc2cc3ccccc3c(=O)o2)cc1 | 60 | -2 | 2 | 19
O=C(NCCO)c1ccc2c3n(nc2c1)-c1ccccc1CO3 | 73 | 37* | 3 | 2
CCn1cnc2cc(NCc3ccc(N(C)C)cc3)ccc21 | 9 | 10 | -2 | 36
O=C(Nc1cccc(Cl)c1Cl)c1csc([C@H]2C[C@H](O)[C@@H](CO)O2)n1 | . | 42* | 4 | 77*
CSc1nc(N)n2nc(-c3ccc(Cl)cc3)cc2n1 | . | 49* | 2 | ?
COc1cc(NC(=O)c2ccc3c(c2)OCO3)ccc1NC(=O)C(C)C | . | 1 | 2 | 52*
CCCn1c(-c2ccc[nH]c2=O)nc2cc(C)c(C)cc21 | 30 | 62* | 5 | .
O=C(Cc1ccccc1)Nc1nnc(-c2cccs2)s1 | 77 | 27 | 4 | 52*
C[C@@H]1CN([C@@H](C)CO)S(=O)(=O)c2ccc(/C=C/c3ccccc3)cc2O[C@H]1CN(C)C(=O)c1ccc2c(c1)OCO2 | . | . | . | -4
O=C(CN1CCCCC1)Nc1nc(-c2ccccc2)cs1 | 36 | 9 | 4 | 55*
O=C(Cn1cc2c(n1)CCCCC2)NC1CCCCCC1 | 54 | 5 | 2 | 47*
C[C@H](NC(=O)C[C@@H]1C[C@H]2c3cc(NS(C)(=O)=O)ccc3O[C@H]2[C@H](CO)O1)c1ccccc1 | . | . | . | -3
Cc1ccc(S(=O)(=O)Nc2ccc3c(c2)C(=O)N([C@@H](C)CO)C[C@H](C)[C@H](CN(C)Cc2ccncc2)OCCCC[C@H](C)O3)cc1 | . | . | . | 1
CN(C)C(=O)C[C@@H]1CC[C@H]2[C@@H](COC[C@@H](O)CN2C(=O)C2CCCC2)O1 | . | . | . | -3
O=C(NC1CCCC1)[C@@H]1[C@@H](CO)[C@@H]2Cn3c(ccc(-c4cccnc4)c3=O)[C@H]1N2CC1CC1 | . | . | . | 0
Cn1c(SCc2ccccc2F)nc2cccnc21 | . | . | 4 | 43*
COCC(=O)N1[C@H](C#N)[C@@H](c2ccc(C#Cc3ccccc3F)cc2)[C@H]1CO | . | . | . | -1
O=C(CN1CCCCC1)Nc1nc(-c2ccc(Cl)cc2)cs1 | 25 | 10 | 2 | 29
CCN(CC)c1ccc(/C=N/N2CCOCC2)c(O)c1 | 109* | . | 4 | .
SMILES | MITF act | Wnt bcat act | FXN GAA850 act | esBAF inh
Cc1c(C(=O)Nc2cnccn2)oc2ccccc12 | 7 | 5 | -1 | 61*
CCCNC(=O)c1cc(Cl)c(NC(=O)C2=CSCCO2)cc1OC | 80 | 20 | 3 | 92*
C[C@@H]1CN([C@H](C)CO)C(=O)c2cccc(NC(=O)C3CCOCC3)c2O[C@@H]1CN(C)S(=O)(=O)c1ccc(F)cc1 | . | . | . | 0
O=C(Nc1ccc(NC(=O)c2cc3ccccc3o2)cc1)c1ccco1 | 6 | 0 | 0 | 0
Cc1ccc2cc(C#N)c(SCC(=O)NCc3ccco3)nc2c1 | 4 | . | 0 | 18
O=C(Nc1ccc(F)c(Cl)c1)c1nsc(Cl)c1Cl | 67 | -3 | 3 | 60*
O=C(Cc1cccs1)N/N=C/C(Br)=C/c1ccccc1 | 107* | . | 5 | 51*
C=CCn1c(O)c(N=Nc2ccccc2O)c2ccccc21 | -5 | 3 | 1 | -1
Cc1ccccc1NC(=O)c1sc2nc(N3CCOCC3)c3c(c2c1N)CCCC3 | 51 | 3 | 3 | 54*

From PubChem BioAssay
